KB-V1 MDR tox = kills drug-selected multidrug resistant KB-V1 cells; KB-V1 MDR cells viability, CellTiter-Glo, 72 h; Potency, µM (series often up to 46.1 µM), usual class: cytotoxic; 400,000 tested, 3.4% active; note: nearly all actives have a fitted effect of over 60% in size
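qHTS viability screen in drug-selected KB-V1 MDR cells: 72 h compound treatment at 37 degrees C, ATP luminescence end point.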
KB-3-1 tox = KB-3-1 parental cell cytotoxicity; Potency, µM (top dose mostly 46.1 µM), hits mostly cytotoxic; 400,000 tested, 1.4% active; KB-3-1 viability, CellTiter-Glo ATP luminescence, 72 h; note: nearly all actives have a fitted effect of over 60% in size
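Multi-concentration cytotoxicity screen in KB-3-1 cells grown in DMEM lacking phenol red with 10% FBS. After 72 h at 37 °C with compound, ATP-dependent luminescence was recorded.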
TDP1 cell CPT = growth inhibition of DT40 Tdp1-/-;hTDP1 cells with camptothecin (screen for TDP1 inhibitors); chicken DT40 Tdp1-/-;hTDP1 cells + 20 nM CPT, ATP luminescence, 48 h; Potency, µM (titrated, usually from 46.2 µM), for the others: top-dose activity change, negative = growth inhibition, hits mostly inhibitors; 420,000 tested, 12% active; AID 686979; note: nearly all actives have a fitted effect of over 55% in size
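Cell growth measured by CellTiter-Glo luminescence after a minimum 48 h, 37 C compound exposure with 20 nM CPT in Tdp1-knockout DT40 cells stably expressing hTDP1, seeded 400/well; qHTS titration format.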
HT1080-NT tox = kills 2HG-producing HT-1080-NT fibrosarcoma cells | 360,000 tested, 1.6% active | Potency, µM (highest dose often 46.1 µM), inactives show top-dose activity, negative = less viability, most hits filed as cytotoxic | HT-1080-NT fibrosarcoma viability, CellTiter-Glo ATP luminescence, 48 h;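 note: NT is the 2HG producing partner of a matched IDH1 knockdown line; 0% = DMSO-treated cells and -100% = media-only wells without cells; nearly all actives have a fitted effect of over 55% in size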
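HT-1080-NT; 750 cells/well; 5% FBS RPMI; 48 h compound, 37 degrees C; CellTiter-Glo luminescence; curve fitting and curve-class assignment.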
TDP1 cell noCPT = qHTS for Inhibitors of human tyrosyl-DNA phosphodiesterase 1 (TDP1): qHTS in cells in absence of CPT. DT40 Tdp1-/- hTDP1 cells, no CPT, ATP luminescence, 48 h. Potency, µM (series often up to 46.2 µM), for inactives: top-dose activity change, negative = growth inhibition, actives largely listed as inhibitors. 420,000 tested, 15% active; note: nearly all actives have a fitted effect of over 55% in size
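No-CPT arm: Tdp1-/-;hTDP1 DT40 cells (400/well) plus compounds, incubated ≥48 hr at 37 °C. Readout CellTiter-Glo luminescence.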
HT1080 IDH1KD tx = kills HT-1080 cells with IDH1 knockdown; AID 686971; HT-1080 IDH1 knockdown viability, ATP luminescence, 48 h; 360,000 tested, 2% active; Potency, µM (doses to about 46.1 µM), for inactives: at the highest dose activity, negative = toxicity, actives largely listed as cytotoxic;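 note: 0% = DMSO wells and -100% = cell-free medium wells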
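Knockdown cells (IDH1KD HT-1080) received compounds 2 h after plating at 750 cells/well and were kept 48 h at 37 °C in 5% FBS RPMI. A CellTiter-Glo luminescence read gave % activity for curve fitting.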
Numbers without * were called inactive; [ ] = remark or other dose. The list is not random: actives were taken first. Their share in the collection is about 19%. Calls come from the whole dose curve; as a rule, active = well fitted curve in the direction sought with a large enough effect; inconclusive = small, poorly fitted or top-dose-only effect, or another doubt; inactive = no such curve, though single readings can be large; an effect the other way counts as inactive or inconclusive. Unless noted, % is set by controls: 0 for no effect and ±100 for the full control effect; potency is the fitted concentration of half-maximal effect.

Cc1ccc2[nH]c(=O)c(CN(Cc3ccco3)Cc3nnnn3Cc3ccco3)cc2c1 was read as KB-V1 MDR tox inactive, KB-3-1 tox inactive, TDP1 cell CPT inconclusive and TDP1 cell noCPT inconclusive.
`O=S(=O)(c1ccccc1)N1CCN=C1SCc1ccc(Cl)c(Cl)c1` gave KB-V1 MDR tox inactive, KB-3-1 tox inactive, TDP1 cell CPT 13µM*, HT1080-NT tox inconclusive, TDP1 cell noCPT 18µM* and HT1080 IDH1KD tx -29%.
O=c1cc(CSc2nnc(Nc3ccccc3F)s2)nc2sccn12 was read as KB-V1 MDR tox 16µM*, KB-3-1 tox inconclusive, TDP1 cell CPT inconclusive, HT1080-NT tox inconclusive, TDP1 cell noCPT 23µM* and HT1080 IDH1KD tx 18µM*.
Screening C[C@H]1COc2cc(N(C)CCO)ccc2S(=O)(=O)N1 returned KB-V1 MDR tox inconclusive, KB-3-1 tox inactive, TDP1 cell CPT -1%, HT1080-NT tox 19%, TDP1 cell noCPT -1% and HT1080 IDH1KD tx 6%.
Screening Cc1ccc(N2C(=O)C(CC(=O)Nc3ccccc3)N(CCC3=CCCCC3)C2=O)cc1 (stereo not drawn) returned KB-V1 MDR tox inactive, KB-3-1 tox inactive, TDP1 cell CPT 16µM* and TDP1 cell noCPT 21µM*.
For Cn1ncc(Br)c1NC(=O)CSc1ccc(Cl)cc1 the results were KB-V1 MDR tox inactive, KB-3-1 tox inconclusive, TDP1 cell CPT inconclusive, HT1080-NT tox -7%, TDP1 cell noCPT inconclusive and HT1080 IDH1KD tx -1%.
`COc1cccc(CNC(=O)COC(=O)c2ccc(-c3ccc(O)cc3)cc2)c1` gave KB-V1 MDR tox inconclusive, KB-3-1 tox inactive, TDP1 cell CPT inconclusive, HT1080-NT tox inconclusive, TDP1 cell noCPT 3.3µM* and HT1080 IDH1KD tx 21µM*.
`CC(C)CC(NC(=O)C1CCC(C)CC1)C(=O)NCc1ccccn1` (stereo not drawn) gave KB-V1 MDR tox inactive, KB-3-1 tox inactive, TDP1 cell CPT -26%, HT1080-NT tox 7%, TDP1 cell noCPT inconclusive and HT1080 IDH1KD tx 15%.
For CCOc1ccc(-n2c(=O)c3sccc3n(CC(=O)NCCc3ccc(OC)c(OC)c3)c2=O)cc1 the results were KB-V1 MDR tox inactive, KB-3-1 tox inactive, TDP1 cell CPT -24%, HT1080-NT tox 0%, TDP1 cell noCPT -4% and HT1080 IDH1KD tx 8%.
Cc1noc(-c2ccc(-c3noc(-c4cccc(F)c4)n3)cc2)n1 was read as KB-V1 MDR tox inactive, KB-3-1 tox inactive, TDP1 cell CPT -13% and TDP1 cell noCPT 4%.
For Cc1cccc(NC(=O)COc2coc(CN3CCN(c4ccccc4)CC3)cc2=O)c1 the results were KB-V1 MDR tox inactive, KB-3-1 tox inactive, TDP1 cell CPT 21µM*, HT1080-NT tox -1%, TDP1 cell noCPT 18µM* and HT1080 IDH1KD tx 3%.
Screening CC1/C(=N/O)CC(c2ccccc2)NC1c1ccccc1 (stereo not drawn) returned KB-V1 MDR tox inactive, KB-3-1 tox inactive, TDP1 cell CPT inconclusive, HT1080-NT tox -6%, TDP1 cell noCPT inconclusive and HT1080 IDH1KD tx -3%.
Screening O=C(Oc1c(-c2ccccc2)oc2ccccc2c1=O)c1ccccc1 returned KB-V1 MDR tox 12µM*, KB-3-1 tox inconclusive, TDP1 cell CPT inconclusive, HT1080-NT tox -22%, TDP1 cell noCPT 10µM* and HT1080 IDH1KD tx -26%.
For CC(CO)NS(=O)(=O)c1cccc(Cl)c1F (stereo not drawn) the results were KB-V1 MDR tox inactive, KB-3-1 tox inactive, TDP1 cell CPT 6%, HT1080-NT tox 8%, TDP1 cell noCPT -2% and HT1080 IDH1KD tx 11%.
NC(Cc1ccc(O)c(O)c1)C(=O)O (stereo not drawn) was read as TDP1 cell CPT 3.7µM* and TDP1 cell noCPT 2.9µM*.
CCC(=O)Nc1nc(C)c(-c2csc(Nc3cccc(O)c3)n2)s1 was read as KB-V1 MDR tox inconclusive, KB-3-1 tox inconclusive, TDP1 cell CPT 6.5µM*, HT1080-NT tox inconclusive, TDP1 cell noCPT 3.7µM* and HT1080 IDH1KD tx 0.46µM*.
Screening Cc1sc2ccccc2[n+]1CCc1ccccc1 returned KB-V1 MDR tox inactive, KB-3-1 tox inactive, TDP1 cell CPT 6.3µM* and TDP1 cell noCPT 3.2µM*.
`COc1ccc(N(CC(=O)NC2CCCC2)C(=O)Cn2nnc(-c3ccc(C)cc3)n2)cc1` gave KB-V1 MDR tox 16µM*, KB-3-1 tox inactive, TDP1 cell CPT inconclusive, HT1080-NT tox -2%, TDP1 cell noCPT inconclusive and HT1080 IDH1KD tx -19%.
O=C(NCc1ccccc1)c1ccc2c(c1)N(Cc1cccc(Cl)c1)C(=O)c1ccccc1S2(=O)=O was read as TDP1 cell CPT inconclusive and TDP1 cell noCPT 4%.
For COC(=O)[C@@]12C[C@@H](CC(=O)NCC3CCCCC3)C(=O)N(Cc3ccc4c(c3)OCO4)C1=CCC(C)(C)C2 the results were KB-V1 MDR tox 21µM*, KB-3-1 tox inconclusive, TDP1 cell CPT inconclusive, HT1080-NT tox inconclusive, TDP1 cell noCPT inconclusive and HT1080 IDH1KD tx inconclusive.
For CN1C(=O)c2ccccc2Sc2ccc(NC(=O)NCc3cccc(Cl)c3)cc21 the results were KB-V1 MDR tox inactive, KB-3-1 tox inactive, TDP1 cell CPT 23µM* and TDP1 cell noCPT 23µM*.
C=C[C@H]1CN2CC[C@H]1C[C@H]2[C@H](O)c1ccnc2ccc(OC)cc12 was read as KB-V1 MDR tox inactive, KB-3-1 tox inactive, HT1080-NT tox -7% and HT1080 IDH1KD tx -20%.
For CCOC(=O)C1(C)CCN1C(=O)c1ccc(Cl)nc1 (stereo not drawn) the results were KB-V1 MDR tox inactive, KB-3-1 tox inactive, TDP1 cell CPT 7%, HT1080-NT tox 26%, TDP1 cell noCPT 1% and HT1080 IDH1KD tx 17%.
For Cc1cccc(CS(=O)(=O)CC2Nc3ccc(C(=O)NCc4ccccc4)cc3NC2=O)c1 (stereo not drawn) the results were KB-V1 MDR tox inactive, KB-3-1 tox inactive, TDP1 cell CPT 12µM* and TDP1 cell noCPT 6.5µM*.
Screening C=CCn1c(NCCc2ccccc2)nc2c1c(=O)n(C)c(=O)n2C returned KB-V1 MDR tox 9.2µM*, KB-3-1 tox inconclusive, TDP1 cell CPT 9.2µM*, HT1080-NT tox -15%, TDP1 cell noCPT 8.2µM* and HT1080 IDH1KD tx inconclusive.
`COc1ccc(C)cc1NC(=O)C(Sc1nnc2ccccn12)c1ccccc1` (stereo not drawn) gave KB-V1 MDR tox 3.3µM*, KB-3-1 tox inactive, TDP1 cell CPT -20%, HT1080-NT tox -3%, TDP1 cell noCPT inconclusive and HT1080 IDH1KD tx -6%.
Screening CCOc1ccccc1CNCc1ccc(C(=O)O)cc1 returned KB-V1 MDR tox inactive, KB-3-1 tox inactive, TDP1 cell CPT -2%, HT1080-NT tox 10%, TDP1 cell noCPT -11% and HT1080 IDH1KD tx 6%.
